Measured values taken from the supplement of paper PMC7724964.
± gives the standard deviation of the averaged measurements.

Columns and labels:
Assay in all cases: phage ELISA signal ratio (GST-PRM binding over GST background); higher = stronger binding of peptide-phage to the PRM
[1] = molecular target: PDCD6 23-191 EF-hand_5+EF-hand_7 (domain begin residue: 23, domain end residue: 191), O75340
Summary of the method: (§1)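 An M13 phage library with randomized hexadecapeptides on the gene-8 major coat protein, each peptide lacking cysteine and flanked by glycine, was selected for five rounds against human peptide recognition domains fused to the C-terminus of glutathione S-transferase (GST) and expressed in 96-well plates. Approximately 48 clones from rounds 4 and 5 went to phage ELISA. The reported value is the ELISA signal on the GST-domain fusion over the signal on GST alone, and positive clones were sequenced.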

[2] = molecular target: T1, PDCD6IP 3-392 BRO1 (domain begin residue: 3, domain end residue: 392), Q8WUM4
T1 chain: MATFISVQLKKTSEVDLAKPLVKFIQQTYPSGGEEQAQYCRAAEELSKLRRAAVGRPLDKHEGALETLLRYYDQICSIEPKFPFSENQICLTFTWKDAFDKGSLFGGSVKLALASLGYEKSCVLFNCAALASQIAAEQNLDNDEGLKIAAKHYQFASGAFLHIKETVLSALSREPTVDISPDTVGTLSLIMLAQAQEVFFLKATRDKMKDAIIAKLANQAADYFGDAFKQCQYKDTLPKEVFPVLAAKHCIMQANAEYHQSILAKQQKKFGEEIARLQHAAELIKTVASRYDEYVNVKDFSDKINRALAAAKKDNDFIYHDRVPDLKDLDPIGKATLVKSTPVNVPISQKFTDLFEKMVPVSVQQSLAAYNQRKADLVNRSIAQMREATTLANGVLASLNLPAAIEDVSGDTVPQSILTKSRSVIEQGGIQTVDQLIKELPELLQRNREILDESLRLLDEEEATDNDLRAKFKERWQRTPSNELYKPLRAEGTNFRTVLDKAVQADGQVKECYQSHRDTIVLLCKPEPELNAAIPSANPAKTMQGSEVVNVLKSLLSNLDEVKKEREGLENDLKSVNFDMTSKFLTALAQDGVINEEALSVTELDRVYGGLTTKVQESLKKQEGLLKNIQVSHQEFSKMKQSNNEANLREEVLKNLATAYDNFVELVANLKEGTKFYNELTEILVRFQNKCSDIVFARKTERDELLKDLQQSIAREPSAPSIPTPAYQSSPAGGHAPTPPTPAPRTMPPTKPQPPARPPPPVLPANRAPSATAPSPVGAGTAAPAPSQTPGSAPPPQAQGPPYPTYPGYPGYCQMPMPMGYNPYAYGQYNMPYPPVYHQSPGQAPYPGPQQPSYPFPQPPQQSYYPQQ
Summary of the method: as §1

[3] = molecular target: PAF1 165-376 Paf1 (domain begin residue: 165, domain end residue: 376), Q8N7H5
Summary of the method: as §1

[4] = molecular target: PHF19 190-255 PHD (domain begin residue: 190, domain end residue: 255), Q5T6S3
Summary of the method: as §1

[5] = molecular target: PIKFYVE 347-450 DEP (domain begin residue: 347, domain end residue: 450), Q9Y2I7
Sequence of PIKFYVE 347-450 DEP (domain begin residue: 347, domain end residue: 450), Q9Y2I7 (Q9Y2I7 whole entry): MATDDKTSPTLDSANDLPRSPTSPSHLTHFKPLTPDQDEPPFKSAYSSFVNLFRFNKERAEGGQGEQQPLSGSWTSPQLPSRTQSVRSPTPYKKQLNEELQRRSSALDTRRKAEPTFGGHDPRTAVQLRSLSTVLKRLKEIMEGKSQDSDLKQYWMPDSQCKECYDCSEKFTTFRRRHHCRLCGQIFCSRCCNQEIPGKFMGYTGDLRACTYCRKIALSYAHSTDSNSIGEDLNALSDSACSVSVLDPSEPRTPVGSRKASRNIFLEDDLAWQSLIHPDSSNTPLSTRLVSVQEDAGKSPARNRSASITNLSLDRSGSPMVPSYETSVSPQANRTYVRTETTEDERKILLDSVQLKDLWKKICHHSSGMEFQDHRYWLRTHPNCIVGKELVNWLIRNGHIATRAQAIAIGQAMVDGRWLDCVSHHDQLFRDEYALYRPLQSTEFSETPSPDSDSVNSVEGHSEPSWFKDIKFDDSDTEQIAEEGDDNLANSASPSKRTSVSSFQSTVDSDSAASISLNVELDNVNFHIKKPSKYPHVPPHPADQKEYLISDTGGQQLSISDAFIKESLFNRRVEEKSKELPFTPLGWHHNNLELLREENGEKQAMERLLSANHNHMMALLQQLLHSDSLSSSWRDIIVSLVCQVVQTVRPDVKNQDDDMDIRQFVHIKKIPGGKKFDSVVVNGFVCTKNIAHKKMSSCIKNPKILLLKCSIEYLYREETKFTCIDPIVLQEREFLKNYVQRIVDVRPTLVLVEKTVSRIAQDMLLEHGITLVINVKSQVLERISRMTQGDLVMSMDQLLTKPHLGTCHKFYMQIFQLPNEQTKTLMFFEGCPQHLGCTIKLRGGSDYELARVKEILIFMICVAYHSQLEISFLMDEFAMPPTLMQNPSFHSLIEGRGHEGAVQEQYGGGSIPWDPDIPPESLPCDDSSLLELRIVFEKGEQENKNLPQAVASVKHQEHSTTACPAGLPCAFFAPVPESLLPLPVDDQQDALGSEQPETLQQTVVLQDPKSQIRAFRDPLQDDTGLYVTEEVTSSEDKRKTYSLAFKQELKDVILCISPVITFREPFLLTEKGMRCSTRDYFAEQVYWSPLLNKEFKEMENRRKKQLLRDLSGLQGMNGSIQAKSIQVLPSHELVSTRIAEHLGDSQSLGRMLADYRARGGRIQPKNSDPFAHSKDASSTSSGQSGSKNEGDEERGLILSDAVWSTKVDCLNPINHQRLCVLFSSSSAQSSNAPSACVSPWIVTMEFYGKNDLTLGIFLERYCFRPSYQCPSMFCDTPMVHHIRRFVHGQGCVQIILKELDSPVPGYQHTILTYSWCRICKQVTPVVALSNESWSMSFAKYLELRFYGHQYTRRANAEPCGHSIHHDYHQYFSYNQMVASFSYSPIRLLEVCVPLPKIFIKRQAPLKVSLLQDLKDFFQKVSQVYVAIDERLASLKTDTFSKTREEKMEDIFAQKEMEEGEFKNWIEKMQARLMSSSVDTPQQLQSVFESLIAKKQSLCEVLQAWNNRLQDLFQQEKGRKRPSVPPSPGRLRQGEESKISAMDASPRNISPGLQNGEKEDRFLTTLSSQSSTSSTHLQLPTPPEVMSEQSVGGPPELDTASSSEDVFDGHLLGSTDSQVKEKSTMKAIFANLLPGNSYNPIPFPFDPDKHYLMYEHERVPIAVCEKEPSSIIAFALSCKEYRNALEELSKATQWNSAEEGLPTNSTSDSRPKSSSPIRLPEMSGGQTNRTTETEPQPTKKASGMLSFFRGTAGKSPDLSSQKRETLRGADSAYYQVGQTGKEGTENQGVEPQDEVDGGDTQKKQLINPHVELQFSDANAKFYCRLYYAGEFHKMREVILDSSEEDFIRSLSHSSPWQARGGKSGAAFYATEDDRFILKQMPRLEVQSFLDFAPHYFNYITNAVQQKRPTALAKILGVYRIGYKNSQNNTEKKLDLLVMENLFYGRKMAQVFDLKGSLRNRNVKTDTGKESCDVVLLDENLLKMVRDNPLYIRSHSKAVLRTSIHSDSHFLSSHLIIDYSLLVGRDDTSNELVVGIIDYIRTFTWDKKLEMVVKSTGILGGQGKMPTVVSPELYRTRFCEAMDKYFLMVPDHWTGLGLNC
Summary of the method: as §1

[6] = molecular target: PCMT1 1-227 PCMT (domain begin residue: 1, domain end residue: 227), P22061
Sequence of PCMT1 1-227 PCMT (domain begin residue: 1, domain end residue: 227), P22061 (P22061 whole entry): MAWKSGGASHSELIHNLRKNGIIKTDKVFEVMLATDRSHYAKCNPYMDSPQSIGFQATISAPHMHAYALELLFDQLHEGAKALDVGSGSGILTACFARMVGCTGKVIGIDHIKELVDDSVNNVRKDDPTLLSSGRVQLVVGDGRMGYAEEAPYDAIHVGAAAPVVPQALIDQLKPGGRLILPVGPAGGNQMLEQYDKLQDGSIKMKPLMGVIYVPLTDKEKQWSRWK
Summary of the method: as §1

[7] = molecular target: T2, PLEK 120-231 DEP (domain begin residue: 120, domain end residue: 231), P08567
T2 chain: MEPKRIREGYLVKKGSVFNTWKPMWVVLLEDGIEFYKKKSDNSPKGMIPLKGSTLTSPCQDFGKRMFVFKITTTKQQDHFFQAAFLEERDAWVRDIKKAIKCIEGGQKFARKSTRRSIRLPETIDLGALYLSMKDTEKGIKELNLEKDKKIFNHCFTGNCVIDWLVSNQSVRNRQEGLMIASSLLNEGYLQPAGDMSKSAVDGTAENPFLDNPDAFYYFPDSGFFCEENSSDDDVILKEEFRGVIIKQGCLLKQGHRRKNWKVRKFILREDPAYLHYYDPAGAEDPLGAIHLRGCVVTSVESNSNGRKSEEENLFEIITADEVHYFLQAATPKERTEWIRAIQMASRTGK
Summary of the method: as §1

[8] = molecular target: PCNA 1-261 PCNA_N+PCNA_C (domain begin residue: 1, domain end residue: 261), P12004
Sequence of PCNA 1-261 PCNA_N+PCNA_C (domain begin residue: 1, domain end residue: 261), P12004 (P12004 whole entry): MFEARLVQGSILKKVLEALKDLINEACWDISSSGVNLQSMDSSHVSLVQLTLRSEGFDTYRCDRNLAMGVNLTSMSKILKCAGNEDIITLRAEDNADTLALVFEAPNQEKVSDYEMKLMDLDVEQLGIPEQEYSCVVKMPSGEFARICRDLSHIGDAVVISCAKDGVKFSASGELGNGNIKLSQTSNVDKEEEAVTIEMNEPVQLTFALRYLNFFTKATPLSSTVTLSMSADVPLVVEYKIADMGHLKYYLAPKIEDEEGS
Summary of the method: as §1

Sequence of PDCD6 23-191 EF-hand_5+EF-hand_7 (domain begin residue: 23, domain end residue: 191), O75340 (O75340 whole entry, the tested form may be a part): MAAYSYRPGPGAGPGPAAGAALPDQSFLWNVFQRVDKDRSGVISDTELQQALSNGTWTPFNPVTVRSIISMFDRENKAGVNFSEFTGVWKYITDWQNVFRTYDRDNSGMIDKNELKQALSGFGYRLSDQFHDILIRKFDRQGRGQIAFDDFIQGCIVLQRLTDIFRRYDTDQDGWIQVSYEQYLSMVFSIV

LQLEPYGWMDWTWQTA
phage ELISA signal ratio [1]: 21.9

EEMQQLGPFYGWQDWV
phage ELISA signal ratio [1]: 30.5

FQEVTMYGWRPEYLSD
phage ELISA signal ratio [1]: 27.7

WEEDFWTGLHFLNNAE
phage ELISA signal ratio [2]: 25.5

VSMTQSESYGWQPWVV
phage ELISA signal ratio [1]: 27.1

QVDMMSQLFMMADQWN
phage ELISA signal ratio [3]: 4.55

TPGDLIDFSTLTFYYV
phage ELISA signal ratio [4]: 7.11

YALPYEWMWMTDLIQE
phage ELISA signal ratio [5]: 3.03

DIPPESYGWAPWVWQV
phage ELISA signal ratio [1]: 35.3

VHWDPYWFLEDNFSNL
phage ELISA signal ratio [6]: 19.9

QTDYAYGFYPFIEQHF
phage ELISA signal ratio [1]: 32.3

DSHYGWAEWVLQGPVA
phage ELISA signal ratio [1]: 35.1

VFEPTLASYGWAHWAV
phage ELISA signal ratio [1]: 25.1

WVEYGWQDWVTKFDQQ
phage ELISA signal ratio [1]: 27.1

WDFPGWSADQMPFSQS
phage ELISA signal ratio [3]: 4.24

EPLNYGWEGWLLDGWS
phage ELISA signal ratio [1]: 28.8

VSYGWAHWTMEQGEDA
phage ELISA signal ratio [1]: 28.1

VPVYGWDPGLWDGHAL
phage ELISA signal ratio [1]: 35.1

MPQFGWEEWVLDGIHF
phage ELISA signal ratio [1]: 20.2

MYGWGPLLMEMNPWQW
phage ELISA signal ratio [1]: 20.8

MDMPYGWMQWVSTEPV
phage ELISA signal ratio [1]: 25.4

RPDIMERLQQLMVWHG
phage ELISA signal ratio [7]: 4.13

HEFWALYDAMPMRSYV
phage ELISA signal ratio [6]: 30.9

MEAPHWVWPPDGYALR
phage ELISA signal ratio [4]: 6.23

WADWVFQENEKWDLFV
phage ELISA signal ratio [1]: 29.1

VDYGWVWESAYTPPMQ
phage ELISA signal ratio [1]: 26.1

IVALESPYGWQDWVTT
phage ELISA signal ratio [1]: 28.1

AQWPMDIGWAPWLLDV
phage ELISA signal ratio [1]: 26.8

FYMWQVIDAQAYVDWI
phage ELISA signal ratio [6]: 4.8

KLEMYQGTIPYGNYWP
phage ELISA signal ratio [4]: 6.64

LQTYDWWADVMDHVLN
phage ELISA signal ratio [7]: 4.42

WAEWVFSDEDPPGHMV
phage ELISA signal ratio [1]: 23

FDAYWQDLYMMDLDSF
phage ELISA signal ratio [2]: 19.8

LVGEMSRNVGWAAWVF
phage ELISA signal ratio [1]: 18.1

YPYGWQQWVWESEQVQ
phage ELISA signal ratio [1]: 27.1

YPEFAHYGFADWIYAS
phage ELISA signal ratio [1]: 30.4

VFYGWQDWVVPGDWDV
phage ELISA signal ratio [1]: 28 ± 2.8

SHNWWHIIEAQEAMAW
phage ELISA signal ratio [6]: 16

VEQFPYGWADWVHEIV
phage ELISA signal ratio [1]: 31.3

ADYPFEVWQAWVFEEV
phage ELISA signal ratio [1]: 36.3

QNGTPMPGWAPWVLEV
phage ELISA signal ratio [1]: 34.1

SFLPVSYGWAPWLIET
phage ELISA signal ratio [1]: 24.1

VNYGWTPEVTWWLHEA
phage ELISA signal ratio [1]: 14.4

WDYMSEEESIRYLIEW
phage ELISA signal ratio [2]: 27.3

YGWDWEFLEGLQYGKV
phage ELISA signal ratio [1]: 32.4

QQMLYGWGPMVQEMLV
phage ELISA signal ratio [1]: 25.4

MSVEPYMPPYGWAEWV
phage ELISA signal ratio [1]: 22.3

MDIWDEMALSINPYMY
phage ELISA signal ratio [3]: 4.38

GARQTLITDWLMVSSD
phage ELISA signal ratio [8]: 15.6

LISGMNGWNYGWADWV
phage ELISA signal ratio [1]: 25.8

AAQYGWQDWVMVPESM
phage ELISA signal ratio [1]: 32.8

LQVEYGWAEWTWIGAD
phage ELISA signal ratio [1]: 27.2

YGWNQILLDESVFHMV
phage ELISA signal ratio [1]: 26.9

YGWDPFLENISWSWQA
phage ELISA signal ratio [1]: 33.4

WAPWVFMDDAPFDSMV
phage ELISA signal ratio [1]: 24.8

DVAWHVPWEQYFEQET
phage ELISA signal ratio [2]: 16.8

ASGEHAVGWQDWVWIS
phage ELISA signal ratio [1]: 31.1
